Compounds with a hit are over-represented: about 21% of the library has one in this group of screens.
Shiga inhibitor = A qHTS for Small Molecule Inhibitors of Shiga Toxin. Vero cells, Shiga toxin protein synthesis inhibition reporter. inhibition, % at 38.7 µM. actives 9.2% (n = 290,000). AID 2315, 2010; in the data active = inhibition mostly above about 28%, no sharp cut-off; inactive = mostly below about 43%
NS1 inh = qHTS Assay for Inhibitors of Influenza NS1 Protein Function; actives 0.4% (n = 270,000); AID 2326, 2010; Potency, µM (series often up to 46.1 µM); calls by dose curve; note: actives are rising curves; nearly all actives have a fitted effect of over 50% in size
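Recovery from NS1-induced slow growth read by OD600 in budding yeast switched to galactose assay medium (pH 6.0, -URA) at 1:100 dilution. Compound 23 nl per well; the matching strain lacking NS1 serves as control.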
Pf growth 96h = Primary qHTS for delayed death inhibitors of the malarial parasite plastid, 96 hour incubation | P. falciparum luciferase reporter growth, 96 h | Potency, µM (series often up to 28.7 µM), most hits filed as inhibitors | actives 6.9% (n = 320,000)
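Parasite growth measured via integrated firefly luciferase reporter in P. falciparum. Infected erythrocytes at 2% hematocrit, 0.05% parasitemia final were treated 96 hours at 37 C under 5% CO2, and luminescence was read.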
CHX counter = Cycloheximide Counterscreen for Small Molecule Inhibitors of Shiga Toxin; cell reporter, cycloheximide protein synthesis inhibition counterscreen; max response, %; actives 12% (n = 300,000); in the data active = max response mostly above about 13%, no sharp cut-off; inactive = mostly below about 14%; note: read at 38.3 µM for the half of the compounds with a filed dose
Pf growth 48h = Primary qHTS for delayed death inhibitors of the malarial parasite plastid, 48 hour incubation; P. falciparum luciferase growth in erythrocytes, 48 h; Potency, µM (top dose mostly 28.7 µM), most hits filed as inhibitors; actives 5.9% (n = 310,000); AID 504832, 2011
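Luciferase-expressing P. falciparum in infected erythrocytes (2% hematocrit, 0.1% parasitemia final) in RPMI 1640/0.5% Albumax were exposed to compound for 48 hours at 37 C, 5% CO2; growth read as luminescence.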
Hits are given with their value; – = inactive; ? = inconclusive; · = no result given; + = active, no number; [ ] = dose if it differs, or a comment. Unless noted, calls come from the whole dose curve; as a rule, active = well fitted inhibition curve with a large enough effect; inconclusive = small, poorly fitted or top-dose-only effect, or another doubt; inactive = no such curve, though single readings can be large or run the other way.

SMILES	Shiga inhibitor	NS1 inh	Pf growth 96h	CHX counter	Pf growth 48h
COCCn1c(SCc2csc(-c3ccccc3)n2)nc2ccccc21	–	–	11.7µM	–	–
N#C/C(=C\c1ccccc1)C(=O)Nc1cccnc1	–	–	–	–	–
CCCc1cc(=O)[nH]c(SCC(=O)N2CCC(C)CC2)n1	–	–	–	–	–
COc1cc(OC)cc(C(=O)Nc2cc(C)nn2-c2ccccc2)c1	–	–	?	–	?
NNC(=O)c1sc(-c2ccc(Cl)cc2)cc1N	66	·	–	45	–
COc1ccc(-n2nc(C(=O)NCC(=O)NCC3CCCO3)c3ccccc3c2=O)cc1Cl (configuration not stated)	–	–	?	–	?
CC(Sc1nnc(-c2ccccc2F)n1C1CC1)C(=O)NC(N)=O (configuration not stated)	–	–	–	–	–
COC(=O)c1cc(NC(=O)C2COc3ccccc3O2)ccc1Cl (configuration not stated)	53	–	?	21	?
CCOC(=O)c1ccccc1O	·	·	–	·	–
COCCNc1c2c(nc3c(-c4ccccc4)c(C)nn13)CCC2	–	–	?	–	?
CCCSc1nc(C)c(CC(=O)O)c(=O)[nH]1	–	–	–	–	–
CC(C)(C)n1nnnc1C(c1ccccc1F)N(Cc1ccco1)CC1CCCO1 (configuration not stated)	–	–	–	–	13µM
CS(=O)(=O)c1ccc(NC(=O)CCN2C(=O)C3CCCCC3C2=O)cc1 (configuration not stated)	·	·	–	·	–
CN1CCc2c(sc(N)c2C(=O)c2ccc(Cl)cc2)C1	–	–	4.7µM	–	?
COc1cc(/C=N/NC(=O)c2cc(C34CC5CC(CC(C5)C3)C4)[nH]n2)ccc1O	–	–	12µM	–	?
COc1ccccc1NC(=O)CN1CCN(CC(=O)Nc2ccc(OCc3ccccc3)cc2)CC1	–	–	–	20	?
CCCN(CC(=O)Nc1ccccc1C)C(=O)Cc1c(C)nc2ccccc2c1C	·	·	?	·	10µM
Cc1ccc2c(CC(=O)N3CCc4ccccc43)coc2c1	100.5	–	–	23.3	–
CS(=O)(=O)Nc1ccc2c(c1)OCC(=O)N2Cc1ccccc1	–	–	?	–	–
O=C(Nc1ccc(NC(=O)C2CC2)nc1)c1cccs1	60	–	–	30	–
Oc1ccccc1CNCc1ccccc1	–	·	?	–	?
C(=N/Nc1nnc2c(n1)[nH]c1ccccc12)/c1cccnc1	·	–	·	·	·
O=C(NCc1ccccc1)c1ccc(OCC2CCCO2)cc1 (configuration not stated)	–	–	–	–	–
CCC(=O)Nc1ccc(NC(=S)NC(=O)c2cc3ccccc3o2)cc1	–	–	?	–	–
Cc1onc(-c2ccccc2)c1C(=O)OCC(=O)N(CC(C)C)c1c(N)n(Cc2ccccc2)c(=O)[nH]c1=O	·	·	?	·	13µM
SMILES	Shiga inhibitor	NS1 inh	Pf growth 96h	CHX counter	Pf growth 48h
COc1ccc(N(CC(=O)Nc2ccc3c(c2)OCO3)S(=O)(=O)c2ccccc2)cc1OC	–	–	?	–	2.9µM
c1ccc(CNc2ncnc3ccccc23)cc1	–	–	–	–	?
O=C(CNC(=O)c1ccc(Br)o1)NCC(=O)OCc1ccccc1	·	·	–	·	?
CNC(=O)C1(C)C=CCN1C(=O)c1ccccc1 (configuration not stated)	–	–	–	–	–
COCc1nc2ccccc2n1Cc1ccccc1	–	–	?	20	–
COc1ccc(NC(=O)Nc2ccc(N3CCOCC3)c3nonc23)c(OC)c1	–	·	–[5.75 µM]	–	–
Nc1sc2c(c1C(=O)c1ccc(Cl)cc1)CCCC2	–	·	·	–	·
c1ccc(Cn2nnnc2C(c2cccs2)N2CCSCC2)cc1 (configuration not stated)	–	–	?	–	?
O=C(Nc1sc2c(c1C(=O)O)CCC2)C(=O)N1CCOCC1	–	–	?	–	–
O=C(c1ccc(Cn2c(=S)[nH]c3cc4c(cc3c2=O)OCO4)cc1)N1CCN(c2ccccc2)CC1	–	·	?	–	?
Cn1c(NC(=O)c2cccnc2)nc2ccccc21	+	–	–	38	?
CCN(CC)CCN1c2ccccc2Sc2ccccc21	–	–	–	–	?
Cc1cc(NS(C)(=O)=O)c(=O)n(Cc2c(F)cccc2Cl)c1	·	–	?	–	–
CCCNC(=O)c1ccccc1N1CCN(CCCCN2C(=O)C3CCCCN3C2=O)CC1 (configuration not stated)	·	–	10.4µM	–	–
Cc1cccc(NS(=O)(=O)c2cccc(C(=O)NCC(c3ccco3)N3CCCCC3)c2)c1 (configuration not stated)	·	·	15µM	·	?
Cc1c(C(=O)Nc2cc(F)cc(F)c2)cnn1-c1ccccc1	·	–	–	52	–
CCCc1nnc(NC(=O)c2ccc(S(=O)(=O)N(C)c3ccccc3OC)cc2)s1	·	·	13µM	·	10µM
O=C(O)/C=C/c1cn(Cc2ccccc2)nc1-c1ccc(Cl)cc1	–	–	–	–	–
CCn1c(/N=C/c2c[nH]c3ccccc23)nc2ccccc21	–	–	1.9µM	–	–
CCCN1CCN(C(=O)CN2C(=O)CC(C)(C)S(=O)(=O)c3ccccc32)CC1	–	–	14.7µM	–	–
COCc1cc(=O)[nH]c(Nc2nc3ccc(C)cc3o2)n1	82	–	?	43	2.9µM
COc1ccc(NC(=O)C2=C(C)NC(=S)NC2c2ccc(O)c(OC)c2)cc1 (configuration not stated)	–	–	–	–	–
COC(=O)/C=C/COc1ccccc1[N+](=O)[O-]	106.8	–	–	43.0	–
CNCCc1ccc(O)c(O)c1	·	–	·	·	·
CC(C)(C)NC(=O)C(OC(=O)Cn1nnc(-c2ccc(F)cc2)n1)c1ccncc1 (configuration not stated)	–	–	9.28µM	–	–
SMILES	Shiga inhibitor	NS1 inh	Pf growth 96h	CHX counter	Pf growth 48h
CC(Oc1ccc(F)cc1)C(O)CCN(C)C (configuration not stated)	–	·	–	–	–
Cc1ccc(CC2C(=O)N(c3ncccn3)C(=O)C2C)cc1 (configuration not stated)	–	–	0.83µM	–	·
Cc1c(Cl)cnc(NC(=O)CSc2nnc3ccccn23)c1Cl	84	–	·	22	–
O=C(NCc1nnnn1-c1ccc(F)c(F)c1)c1ccc(S(=O)(=O)N2CCOCC2)cc1	·	·	–	·	–
CC(=O)Nc1cc2c(cc1C(=O)c1ccc(C)cc1)OCCO2	–	–	–	–	–
CCCCN1C(=O)c2ccc(C(=O)Nc3c(N)n(CCCC)c(=O)n(C)c3=O)cc2C1=O	–	–	5.2µM	–	–
CN(c1ccc(F)cc1)S(=O)(=O)c1ccc(Cl)c(C(=O)OCC(=O)NCc2ccco2)c1	–	·	–	–	–
CCCSc1ccc(C(=O)Nc2ccc(Cl)cc2)cn1	–	–	–	28	–
O=C(NCc1ccon1)C1CCC(=O)N(Cc2cccc(C(F)(F)F)c2)C1 (configuration not stated)	–	–	–	20.2	–

From PubChem BioAssay
